# Screens: PubChem BioAssay, National Center for Advancing Translational Sciences (NCATS)
# Cruzain noTriton: inhibitors of Trypanosoma cruzi cruzain without detergent; purified cruzain, Z-FR-AMC fluorescence, no detergent; Potency, µM, actives largely listed as inhibitors; 200,000 compounds, 2.3% hits; P25779; also: nearly all actives have a fitted effect of over 40% in size
# Target sequence (P25779 123-467 limits assumed): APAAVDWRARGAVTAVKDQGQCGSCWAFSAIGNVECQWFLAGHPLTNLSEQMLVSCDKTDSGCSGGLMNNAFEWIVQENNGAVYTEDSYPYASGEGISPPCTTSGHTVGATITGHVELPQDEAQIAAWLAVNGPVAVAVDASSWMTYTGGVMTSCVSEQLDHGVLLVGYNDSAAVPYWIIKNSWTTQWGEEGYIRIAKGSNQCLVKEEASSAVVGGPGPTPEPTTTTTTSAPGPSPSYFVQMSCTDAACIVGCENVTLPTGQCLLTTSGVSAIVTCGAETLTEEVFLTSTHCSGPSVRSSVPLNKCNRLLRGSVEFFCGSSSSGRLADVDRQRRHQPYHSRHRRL
#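 Detergent-free condition (0.00005% Triton X-100) in acetate buffer pH 5.5 with DTT. 1.5 nM enzyme and compound were pre-mixed 15 min, then 2 uM Z-FR-AMC substrate added; reaction progress from fluorescence change between first and third reads (60 s).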
# Cruzain Triton: cruzain (T. cruzi) inhibition with detergent; purified cruzain, Z-FR-AMC fluorescence, 0.01% Triton; Potency, µM, usual class: inhibitors; 200,000 compounds, 0.43% hits; AID 1478; also: nearly all actives have a fitted effect of over 40% in size
#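 Cysteine protease activity tested under reducing, mildly acidic conditions (100 mM sodium acetate pH 5.5, 5 mM DTT) plus 0.01% Triton X-100. Cruzain 1.5 nM; substrate Z-FR-AMC 2 uM; 15 min compound preincubation at room temperature.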
# Numbers stand for hits; i = inactive; ? = inconclusive. Hits are enriched below; roughly 2.5% of the tested compounds scored in any of these assays. Calls follow the shape of the dose curve; as a rule, active = well fitted curve in the direction sought with a large enough effect; inconclusive = small, poorly fitted or top-dose-only effect, or another doubt; inactive = no such curve, though single readings can be large; an effect the other way counts as inactive or inconclusive.
SMILES,Cruzain noTriton,Cruzain Triton
FC(F)(F)Oc1ccc2c(c1)NC(c1ccncc1)=NC(c1cccs1)=N2,i,i
COc1ccc(C(=O)/C=C/c2ccc(N3CCCCC3)c([N+](=O)[O-])c2)cc1,i,i
COc1ccc(CCNc2nc(-c3sc(N)nc3C)cs2)cc1OC,10µM,14µM
CCOc1ccc2nc(NC3=NCN(Cc4ccco4)CN3)nc(C)c2c1,i,i
COc1ccc(CC(=O)N2CCc3c([nH]c4ccccc34)C2c2ccc(SC)cc2)cc1 (centres undefined),25µM,i
COc1ccc(NC(=O)c2oc3ccccc3c2NC(=O)c2cc3ccccc3o2)cc1,?,i
O=C(N/N=C/c1cn(CCOc2ccccc2)c2ccccc12)c1ccncc1,?,i
Cc1ccc(OCC(=O)Nc2ccc3nc(Nc4cccc(Cl)c4)cc(C)c3c2)cc1,20µM,i
CCOc1ccc(N2CC(c3nc4ccccc4n3CCCOc3ccc(OC)cc3)CC2=O)cc1 (centres undefined),i,i
COC(=O)CSc1nc(N)c2c3c(sc2n1)C(c1ccccc1)SC(c1ccccc1)C3 (centres undefined),12.6µM,?
Cc1nc(NC(=O)c2ccccc2)sc1-c1csc(Nc2cccc(Cl)c2)n1,10µM,i
CCOC(=O)c1c(C)[nH]c(C)c1S(=O)(=O)N1CCC(C(=O)NCc2ccc(F)cc2)CC1,i,i
COc1ccccc1/C=C/C=N/n1c(-c2cc(C)[nH]n2)n[nH]c1=S,i,i
Cc1cccc(Cc2cnc(NC(=O)CN3C(=O)/C(=C/c4ccccc4)SC3=S)s2)c1,?,i
Cc1nc(NC(=O)/C=C/c2ccccc2)sc1C(=O)Nc1ccccc1Cl,10µM,i
CNC(=O)C1CCC(Cn2c(=O)c3sccc3n(CC(=O)N3CCCC(C)C3)c2=O)CC1 (centres undefined),i,i
Cn1c(=NC(=O)c2ccc(S(=O)(=O)N3CCCc4ccccc43)cc2)sc2cc(S(C)(=O)=O)ccc21,i,i
Cc1ccc(NC(=O)Cn2c(=O)n(Cc3ccc4c(c3)OCO4)c(=O)c3ccccc32)cc1,i,i
Cc1ccc(C2=NNC(c3ccc(Cl)cc3)=Nc3ccccc32)o1,13µM,i
CC1=C(c2ccc(C)cc2)S(=O)(=O)N(Cc2ccc(C(=O)NCc3ccccc3)cc2)C1=O,?,i
CCOC(=O)c1sc(N(Cc2ccccc2)C(=O)COC(=O)c2ccc(O)cc2)nc1C,16µM,i
O=C(OCc1nc2scc(-c3ccccc3)c2c(=O)[nH]1)c1cc([N+](=O)[O-])ccc1Cl,?,i
COC(=O)c1ccc(NC(=O)CCn2cnnn2)c(C)c1,i,i
Cc1ccc2occ(CC(=O)Nc3c(C(=O)Nc4ccc(Cl)cc4)oc4ccccc34)c2c1,10µM,i
O=C(CSc1nc2ccc(Cl)cc2[nH]1)NC1CCCc2ccccc21 (centres undefined),i,i
SMILES,Cruzain noTriton,Cruzain Triton
COc1ccc(S(=O)(=O)Nc2ccc(-c3cn4c(C)csc4n3)cc2)cc1,25µM,i
Cc1cc(C)c(/C=C/c2onc(C)c2S(=O)(=O)N2CCC(C(=O)N(C)Cc3ccccc3)CC2)c(C)c1,i,i
CCOc1ccc(NC(=O)CSc2nnc(NC(=O)Nc3ccccc3)s2)cc1,i,i
Cc1cccc(CNc2cc(-c3cccc(C#N)c3)ncn2)c1,i,i
Cc1ccc(CNC(=O)Cn2c(=O)n(Cc3ccccc3)c(=O)c3c2c2cc(C)ccc2n3C)cc1,i,i
CCCCOc1ccc(N2C(=O)CC(N(CCc3ccccc3)C(=O)/C=C/C(=O)O)C2=O)cc1 (centres undefined),?,i
COc1ccc(NC(=S)NC2CCCCCC2)c(OC)c1,i,i
Oc1ccc(Cl)cc1-c1cc(-c2cccc(Br)c2)n[nH]1,13µM,i
CSc1nc2n(n1)C(c1cccc(F)c1)C(C(=O)Nc1ccc(C)cc1C)=C(C)N2 (centres undefined),10µM,i
CCn1c(-c2cc(-c3cccc(OC)c3)nc3ccccc23)n[nH]c1=S,i,i
COc1ccc(-n2c(CNc3ccc(C)cc3)nnc2SCC(=O)Nc2nc(-c3ccccc3)cs2)cc1,6.31µM,i
CCOC(=O)c1c(C)oc2nc(C)nc(NCc3cccc(Cl)c3)c12,i,i
COc1cccc(-c2cc(C(F)(F)F)n3nc(C(=O)N4CCC5(CC4)OCCO5)cc3n2)c1,?,i
CCc1nnc(NS(=O)(=O)c2ccc(NC(=S)NC(=O)c3ccc(Br)cc3)cc2)s1,i,?
COC(=O)COc1ccc2oc(-c3ccc(OC)cc3)cc(=O)c2c1,i,i
CCCCCC(=O)Nc1nc(C)c(-c2csc(Nc3ccc(Cl)cc3)n2)s1,13µM,i
COc1ccc(-c2noc(CCC(=O)Nc3ccccc3Cl)n2)cc1OC,i,i
COc1cccc2c(C)cc3nnc(SCC(=O)Nc4ccc(C)cc4)n3c12,i,i
COc1ccc(C(C)=O)cc1CSc1nc2ccccc2c(=O)n1-c1ccccc1C,?,i
COc1ccc(/C=C/C(=O)c2ccc(Cl)cc2)c(OC)c1,i,i
Cc1ccc(Cl)cc1NC(=O)Cn1c(=O)n(Cc2ccc(C(=O)NCc3ccc4c(c3)OCO4)cc2)c(=O)c2ccccc21,i,i
Cc1cccc(CS(=O)(=O)c2nnc([C@H](Cc3ccccc3)NC(=O)OC(C)(C)C)o2)c1,15.8µM,15.8µM
O=C(N/N=C/c1cn(-c2ccccc2)nc1-c1cc2ccccc2o1)c1ccccc1Br,7.9µM,i
